Shown are actives, neighbours in structure and some others; about 5% of the full set was active somewhere.
EBI2 antag: blocks human EBI2 receptor beta-arrestin signaling; actives 0.81% (n = 360,000); inhibition, % at 5 µM; AID 651636; P32249; EBI2 beta-arrestin recruitment, luminescence, 7a,25-OHC stimulated; in the data active = inhibition above about 38%;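 note: enzyme fragment complementation signal reports receptor beta-arrestin coupling in cells; 0% = agonist plus DMSO wells and 100% = wells without agonist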
SENP8 block-1: SENP8 protease inhibition; inhibition, % at 10 µM; Q96LD8; actives 1.2% (n = 330,000); purified SENP8, Z-RLRGG-aminoluciferin cleavage, luminescence; in the data active = inhibition above about 50%
SENP8 block-2: inhibitors of human SENP8 protease. Q96LD8. recombinant SENP8, Nedd8 substrate fluorescence. inhibition, % at 20 µM. actives 0.64% (n = 360,000). AID 602440; in the data active = inhibition mostly above about 40%, no sharp cut-off; inactive = mostly below about 27%
AHR act: activators of human aryl hydrocarbon receptor; P35869; AHR-responsive luciferase reporter cells, luminescence; activation, % at 5 µM; actives 2.5% (n = 320,000); in the data active = activation above about 47%;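 note: 0% = vehicle wells and 100% = reference agonist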
Target sequence (P35869 whole entry, looked up): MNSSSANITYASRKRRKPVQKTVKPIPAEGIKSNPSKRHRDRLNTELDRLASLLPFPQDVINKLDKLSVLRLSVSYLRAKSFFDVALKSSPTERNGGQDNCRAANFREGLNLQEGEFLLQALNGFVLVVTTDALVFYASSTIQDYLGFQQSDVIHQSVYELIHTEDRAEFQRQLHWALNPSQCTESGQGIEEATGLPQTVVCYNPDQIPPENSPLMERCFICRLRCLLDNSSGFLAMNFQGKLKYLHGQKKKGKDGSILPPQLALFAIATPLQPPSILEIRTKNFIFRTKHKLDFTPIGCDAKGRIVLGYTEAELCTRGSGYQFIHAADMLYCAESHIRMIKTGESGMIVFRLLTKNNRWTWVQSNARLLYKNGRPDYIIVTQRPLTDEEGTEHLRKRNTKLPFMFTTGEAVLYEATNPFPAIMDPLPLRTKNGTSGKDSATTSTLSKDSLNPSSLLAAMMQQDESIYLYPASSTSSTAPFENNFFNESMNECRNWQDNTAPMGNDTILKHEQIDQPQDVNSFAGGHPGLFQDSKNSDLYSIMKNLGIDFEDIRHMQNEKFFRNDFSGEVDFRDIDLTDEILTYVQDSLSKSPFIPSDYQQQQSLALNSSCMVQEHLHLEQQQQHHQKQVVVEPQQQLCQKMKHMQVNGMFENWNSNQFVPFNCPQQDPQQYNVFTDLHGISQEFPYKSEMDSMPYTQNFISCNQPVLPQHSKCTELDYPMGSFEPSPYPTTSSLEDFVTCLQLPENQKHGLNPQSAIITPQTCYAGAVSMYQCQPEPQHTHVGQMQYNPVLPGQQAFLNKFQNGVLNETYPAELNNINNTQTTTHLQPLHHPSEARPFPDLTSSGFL
SENP7 block: blocks the human protease SENP7. Q9BQF6. recombinant SENP7, Z-RLRGG-aminoluciferin luminescence, 40 min. inhibition, % at 5 µM. actives 1.5% (n = 330,000);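 active = inhibition above about 50% at the single test dose, limit read from the data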;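 note: plate controls were DMSO with enzyme for no effect and no enzyme buffer wells for full effect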
SENP6 block: inhibitors of human SENP6 protease | Q9GZR1 | Recombinant SENP6 catalytic domain, aminoluciferin luminescence | inhibition, % at 10 µM | actives 1.8% (n = 330,000);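 active = inhibition above about 50% at the single tested dose, limit read from the data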;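 note: plate controls were DMSO wells with enzyme for no effect and DMSO wells lacking enzyme for full effect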
SENP8 inh conf: SENP8 (human) inhibition, single concentration confirmation | shares compounds with SENP8 block-2 | purified SENP8, Nedd8-AMC/pro-Nedd8 cleavage fluorescence, 30 min | inhibition, % at 25 µM | actives 15% (n = 1,400) | AID 624319; in the data active = inhibition mostly above about 39%, no sharp cut-off; inactive = mostly below about 34%
* = called active by the depositor.

Results for O=C(O)c1ccc(NC2(C(=O)O)CCCC2)cc1 ?
EBI2 antag: -2.8; SENP8 block-2: 14.4

How did Cc1cn(CC(=O)NCCc2ccccn2)c(=O)[nH]c1=O do in these assays?
EBI2 antag: -4.8; SENP8 block-2: 11.0

What do the screens show for `CCN(CC)c1ccc(N=Cc2c(C)[nH]c3ccccc23)cc1`?
EBI2 antag: 13.7; SENP8 block-1: -10.2; SENP8 block-2: 59.8*; AHR act: 33.7; SENP7 block: 0.1; SENP6 block: 10.6; SENP8 inh conf: 8.1

Results for c1csc(CNc2nc(Oc3ccncc3)c3sccc3n2)c1 ?
EBI2 antag: -4.5; SENP8 block-2: inactive

What do the screens show for `COc1ccc(-c2nn(-c3ccccc3)cc2/C=N/NC(N)=S)cc1OC`?
EBI2 antag: 9.5; SENP8 block-2: -45.9; AHR act: 16.8

How did Cn1cnnc1SCC(=O)Nc1nc(-c2ccccc2)cs1 do in these assays?
EBI2 antag: 6.3; SENP8 block-1: 0.2; SENP8 block-2: 10.9; AHR act: 11.7; SENP7 block: 0.1; SENP6 block: -6.6

What do the screens show for `O=C(NC(CSSCC(NC(=O)c1ccccc1)C(=O)O)C(=O)O)c1ccccc1` (stereo unspecified)?
EBI2 antag: -5.4; SENP8 block-1: -11.9; SENP8 block-2: 62.7*; AHR act: 0.7; SENP7 block: 9.2; SENP6 block: -13.8; SENP8 inh conf: 11.2

Results for COc1ccc(-c2noc(N(C)CC(=O)Nc3cccc(C(F)(F)F)c3)n2)cc1 ?
EBI2 antag: 6.2; SENP8 block-1: -7.6; SENP8 block-2: 42.8*; AHR act: 7.4; SENP7 block: -5.1; SENP6 block: -20.9; SENP8 inh conf: 32.6

How did Cc1cccc(/C=N/NC(=O)C[n+]2ccccc2)c1 do in these assays?
EBI2 antag: -6.4; SENP8 block-1: 9.2; SENP8 block-2: 4.7; SENP7 block: 8.5; SENP6 block: 0.4

Results for O=C(NCc1ccccc1)c1cc(C2CCCN(C(=O)c3ccc4c(c3)CCO4)C2)on1 (stereo unspecified) ?
EBI2 antag: 9.7; SENP8 block-2: 18.9

How did S=C(NCc1cccnc1)Nc1ccc(Cl)cc1 do in these assays?
EBI2 antag: -3.9; SENP8 block-1: -9.3; SENP8 block-2: 13.0; AHR act: -0.3; SENP7 block: 0.9; SENP6 block: -13.8

How did Cc1cc(C)c2c(N)c(C(=O)c3ccc(Cl)cc3Cl)sc2n1 do in these assays?
EBI2 antag: -25.9; SENP8 block-1: -15.7; SENP8 block-2: -2.1; AHR act: 34.1; SENP7 block: -1.1; SENP6 block: -18.7

How did COc1ccccc1NC(=O)c1ccccc1C(=O)Nc1ccccc1OC do in these assays?
EBI2 antag: -8.0; SENP8 block-1: 4.3; SENP8 block-2: 15.4; AHR act: -0.7; SENP7 block: 2.0; SENP6 block: 5.8

What do the screens show for `CCC(C)N(C)C1CCN(C(=S)Nc2cccc(SC)c2)CC1` (stereo unspecified)?
EBI2 antag: -2.9; SENP8 block-1: 4.9; SENP8 block-2: 43.3*; AHR act: 3.5; SENP7 block: 8.5; SENP6 block: -29.5; SENP8 inh conf: 29.4

What do the screens show for `COc1ccc2c(c1OC)C(=O)OC2N1C(=O)CC[C@H]1C(=O)Nc1ccc2c(c1)OCO2` (stereo partly specified)?
EBI2 antag: -4.6; SENP8 block-1: 2.4; SENP8 block-2: 44.2*; AHR act: 4.2; SENP7 block: -7.4; SENP6 block: -4.0; SENP8 inh conf: -2.9

What do the screens show for `Cc1ccc(C2c3[nH]c4ccccc4c3C[C@H]3C(=O)N(c4ccccc4C(=O)N4CCC[C@H]4C(=O)O)C(=O)N23)cc1` (stereo partly specified)?
EBI2 antag: -6.3; SENP8 block-1: 1.3; SENP8 block-2: 43.4*; AHR act: 13.2; SENP7 block: -1.2; SENP6 block: 2.0; SENP8 inh conf: -6.5

Results for O=c1cc(-c2ccccc2)nc2c(Cl)cc(Cl)cn12 ?
EBI2 antag: 30.5; SENP8 block-2: -147.8

Source: PubChem BioAssay
